# Reference: PubChem BioAssay AID588692 (Broad Institute, 2011)
# Several values for one entry are separate records, joined by “and”; a condition that tells them apart may be missing. Equal entries are not always repeated. In all, about 360,000 compounds went through this assay and about 830 (0.23%) were called active. The list comes from a sample in which actives are over-represented; it also holds similar structures and randomly drawn compounds. Values without a mark were called inactive.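 How the source made its calls: active means mean luciferase reporter signal, scaled so untreated is 0 and the glycosylation-blocking control 100, at or above a set limit in every replicate; inconclusive means mean reaches the limit but not every replicate does; inactive means mean below the limit.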
# Test: increase of ERlucT glycosylation luciferase signal, primary screen, N-linked glycosylation inhibitor project, D54 ERlucT cells, luminescence, set 2 (AID 588692);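 further: luciferase carries N-glycosylation sites so blocking glycosylation raises the light; 0% = median of neutral control wells and 100% = median of 100 nM tunicamycin wells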
# Settings: 24 h, at 12.5 µM, hits give high values, percent of 100 nM tunicamycin response
row,SMILES,reporter increase
1,Cc1ccc(C(=O)Nc2ccc(NC(=O)c3cccs3)cc2)c(C)c1,47.6% (active)
2,CC[C@@]12C(=O)N(c3ccccc3)C(=O)N1[C@H](c1ccc(Br)cc1)[C@@H]1C(=O)N(C(C)(C)C)C(=O)[C@@H]12,-1.3%
3,CC(C)NC(=O)Nc1cccc2c1O[C@H](CN(C)S(=O)(=O)c1cccs1)[C@@H](C)CN([C@H](C)CO)C2=O,0.641%
4,COc1ccc(-c2coc3c(C(=O)NC(C)C)cccc23)c(C)c1,-2.53%
5,Cn1cnc2c1c(=O)n(Cc1ccccc1C#N)c(=O)n2C,1.69%
6,CCc1nnc(NC(=O)C2CC(=O)N(c3ccc4c(c3)OCCO4)C2)s1 (configuration not stated),1.58%
7,COCCN(CCOC)S(=O)(=O)c1ccc(C(=O)Nc2nc3c(s2)CCc2ccccc2-3)cc1,-0.048%
8,CCOC(=O)c1cc2cc(-c3c(C(=O)OCC)oc4cc(O)cc(O)c4c3=O)ccc2o1,-0.142%
9,COc1cccc(C(=O)N2CCC(n3nccc3NC(=O)C3CCOC3)CC2)c1 (configuration not stated),0.842%
10,COc1ccc(Cl)cc1NS(=O)(=O)c1cccc(C(=O)NC2CCC(O)CC2)c1 (configuration not stated),-1%
11,Cc1cc(O)ccc1-c1cc(C(=O)NCc2cc(C(F)(F)F)cc(C(F)(F)F)c2)[nH]n1,1.18%
12,OC[C@@H]1CN(Cc2ccc3c(c2)OCO3)C[C@H](n2cnc3c(NCc4ccco4)ncnc32)O1,-0.219%
13,Cc1ccc(NNC(=O)c2cccs2)cc1Cl,1.56%
14,O=C(Nc1cccc(Cc2ccccc2)c1)Nc1ccc2nc([C@@H]3O[C@H](CO)[C@@H](O)[C@H](O)[C@H]3O)[nH]c2c1,0.008%
15,COCCCNC(=O)c1cccc2c(-c3ccc(O)c(OC)c3)coc12,31.5% (active)
16,O=C(O[C@H]1[C@H](Cc2ccccc2)NS(=O)(=O)[C@H]2C[C@@H]3C=C[C@]12O3)c1ccc([N+](=O)[O-])cc1,2.96%
17,CC/C(=N\NC(=O)c1c(C)nc2ccccn12)c1ccc(Cl)cc1,-0.008%
18,COc1ccccc1C(=O)COC(=O)CSCC(=O)Nc1cc(C)on1,1.73%
19,Cc1ccc(S(=O)(=O)NC(=O)N2CCCN(Cc3ccc(F)cc3)CC2)cc1,-2.48%
20,CCOC(=O)C1CCCN(Cc2nc(N)nc(Nc3ccc(C)cc3)n2)C1 (configuration not stated),1.57%
21,CSCCC(C(=O)NC1=NCCS1)N1C(=O)c2ccccc2C1=O (configuration not stated),-0.003%
22,CCN(CC)CCOc1ccc2c(c1)C(=NNC(=O)c1ccccn1)c1cc(OCCN(CC)CC)ccc1-2,68.7% (active)
23,CCOc1ccc2c(=O)c(-c3ccc4c(c3)OCCCO4)c(C)oc2c1,-1.81%
24,Cc1sc2ncnc(SCC(=O)Nc3ccc(CN4CCCC4)cc3)c2c1C,-0.51%
25,COc1ccc(C2=Nn3c(nnc3-c3ccccc3OC)SC2)cc1OC1CCCC1,33.9% (active)
26,CC(Sc1nncs1)C(=O)NCc1ccc2c(c1)OCO2 (configuration not stated),-1.14%

row,SMILES,reporter increase
1,CCN(C(=O)COC(=O)c1cc(S(=O)(=O)N2CCc3ccccc32)ccc1OC)C1CCS(=O)(=O)C1 (configuration not stated),-1.41%
2,COc1ccc2[nH]c3c(c2c1)CCN1C(=O)C(CC(=O)NCCc2ccccn2)C[C@H](C(=O)N2CCOCC2)[C@@]31C (some centres not stated),2.29%
3,COc1cccc(C(NC(C)=O)c2nc(-c3cnc4ccccc4c3)cs2)c1 (configuration not stated),1.72%
4,Cc1[nH]nc(-c2ccc(OCc3cnn(-c4ccccc4)c3)cc2O)c1Oc1ccc(Cl)cc1,-4.08%
5,Cc1ccc(Nc2nc(N)nc(CN3CCN(Cc4ccccc4)CC3)n2)cc1Cl,49% (active)
6,CN(CCOc1ccc(CC2SC(=O)NC2=O)cc1)c1ccccn1 (configuration not stated),4.03% and 1.28%
7,CN(C)c1ccc(S(=O)(=O)NCC(=O)NCC2CCCCC2)cc1[N+](=O)[O-],-0.935%
8,NC(=O)CC(NC(=O)Cc1cccc2ccccc12)c1ccc(NCc2cc(F)ccc2F)c([N+](=O)[O-])c1 (configuration not stated),16%
9,CCCCN(C)C(=O)c1ccc2c(c1)N(CC)C(=O)c1ccccc1S2(=O)=O,2.3%
10,CC1CCCCN1CCCNc1ccc(C(CC(N)=O)NC(=O)c2ccccc2)cc1[N+](=O)[O-] (configuration not stated),2.79%
11,COCCCn1c(SCC(=O)Nc2oc(C)c3c(C)n[nH]c(=O)c23)nc2sc3c(c2c1=O)CCC3,4.94%
12,C=CCN1C(=O)c2ccc(C(=O)N3CCC(C(=O)OCC)CC3)cc2C1=O,0.619%
13,Cc1ccc2nc(SCc3nnc(-c4ccccc4[N+](=O)[O-])o3)c(C#N)cc2c1,35.7% (active)
14,O=c1c2cc(-c3ccccc3)sc2nc2n1N=C(c1cccs1)CS2,-9.8%
15,CC(=O)c1ccc(S(=O)(=O)NC2CC(=O)N(c3ccc4c(c3)OCCO4)C2)cc1 (configuration not stated),0.667%
16,O=C(N/N=C\c1cccc(Br)c1)c1ccccc1-n1cccc1,0.034%
17,COc1cccc(C(NC(C)=O)c2nc(-c3ccccc3OC)cs2)c1 (configuration not stated),62.8% (active)
18,CCN(C(=O)c1cc([N+](=O)[O-])ccc1NCc1cccnc1)c1ccccc1,-2.09%
19,COCCCNC(=O)c1ccc(-c2c(C)noc2C)c2ccoc12,19.8%
20,CN(C)C(=O)N=NC(=O)N(C)C,0.968%
21,COc1ccc(CNC(=O)C[C@H]2C[C@H](C(=O)N3CCOCC3)[C@@]3(C)c4[nH]c5cc(CCC(=O)N(C)C)ccc5c4CCN3C2=O)cc1OC,1.84%
22,Cc1ccc(S(=O)(=O)NN=C2CC(C)(C)CC(=O)C2(C)C)cc1,-0.913%
23,O=C(CCl)Nc1ccc(Sc2ccc(NC(=O)CCl)cc2)cc1,41% (active)
24,O=C(CNCc1ccco1)Nc1cc(S(=O)(=O)N2CCOCC2)ccc1N1CCCC1,2.55%
25,Cc1cc2oc(=O)cc(CN(C)Cc3ccccc3)c2cc1Cl,0.116%
26,COCCn1c(SCC(=O)N2CCCCCC2)nc2c(c1=O)SCC2,2.05%
